This note sets out measurements from PubChem BioAssay (Tox21).

SMILES strings stand for the structures. Where “and” joins values, the source holds several entries; their conditions need not be identical. Identical values can stand only once. Results filed as inconclusive are left out. More than one record can exist for a structure, and the calls need not agree. Calls of active or inactive are those of the source. Calls follow the shape of the dose curve; as a rule, active = well fitted curve in the direction sought with a large enough effect in the repeat runs; inconclusive = weak or mixed curves; inactive = no such curve, though single readings can be large; an effect the other way counts as inactive or inconclusive.

Test [1] in a line: qHTS RealTime-Glo MT Cell Viability Assay in HepG2 cells - 8 hour (AID 1224873). Also: nearly all actives have a fitted effect of over 55% in size. Also: potency is read from the fitted curve at half-maximal effect. The method in brief:
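HepG2 cells mixed with RealTime-Glo MT reagents (NanoLuc plus cell-permeant prosubstrate) were seeded at 600 cells/well, incubated 5 h at 37 C/5% CO2, then pinned with compounds in DMSO; nonlytic luminescence tracked viability during 40 h treatment.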

Test [2] can be described thus: qHTS RealTime-Glo MT Cell Viability Assay in HEK293 cells - 40 hour (AID 1224874). Also: nearly all actives have a fitted effect of over 50% in size. Also: potency is read from the fitted curve at half-maximal effect. As to conditions: RealTime-Glo luminescence; max response: stronger effect = lower value. The method in brief:
(§1)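 600 cells/well were plated with the nonlytic NanoLuc/prosubstrate reagent, pre-incubated 5 h, then given 23 nL of compound in DMSO. Incubation at 37 C for 40 h, with luminescence from viable-cell-reduced substrate read repeatedly from 0 h.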

Test [3] is described as follows: A CellTox Green Cytotoxicity Assay to monitor cytotoxicity in HEK293 cells - 24 hour (AID 1224875). Also: series mostly up to about 77 µM; nearly all actives have a fitted effect of over 45% in size. The method in brief:
(§2)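 HEK293 cells, 600/well, were preincubated 5 hours and then exposed to compounds at 37 C for up to 40 hours. A cell-impermeant cyanine dye staining dead-cell DNA was read by fluorescence at 0, 8, 16, 24, 32 and 40 h time points.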

The nature of test [4]: A CellTox Green Cytotoxicity Assay to monitor cytotoxicity in HepG2 cells - 16 hour (AID 1224876). Also: nearly all actives have a fitted effect of over 45% in size. An outline of the steps:
(§3)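 HepG2 cells, 600/well, preincubated 5 h with CellTox Green dye, then exposed to Tox21 compounds in DMSO at 37 C for up to 40 h. Dead-cell DNA fluorescence read at the indicated time point.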

A short description of test [5]: qHTS RealTime-Glo MT Cell Viability Assay in HepG2 cells - 32 hour (AID 1224877). Also: nearly all actives have a fitted effect of over 55% in size. Also: potency is read from the fitted curve at half-maximal effect. The method in brief: (§4)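 Cells + NanoLuc/prosubstrate dispensed (600 cells/well) → 5 h at 37 C/5% CO2 → compounds in DMSO transferred → 40 h incubation at 37 C, luminescence read at 0, 8, 16, 24, 32, 40 h.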
(In general: qHTS replaces the single test concentration by a dilution series.)

Test [6] is described as follows: A CellTox Green Cytotoxicity Assay to monitor cytotoxicity in HepG2 cells - 24 hour (AID 1224878). Also: nearly all actives have a fitted effect of over 45% in size. Also: potency is read from the fitted curve at half-maximal effect. The method in brief: as §3
A short description of test [7]: A CellTox Green Cytotoxicity Assay to monitor cytotoxicity in HepG2 cells - 40 hour (AID 1224879). Also: nearly all actives have a fitted effect of over 40% in size. Also: potency is read from the fitted curve at half-maximal effect. The method in brief: as §3
The nature of test [8]: qHTS RealTime-Glo MT Cell Viability Assay in HEK293 cells - 0 hour (AID 1224880). Also: top concentration of the series differs between compounds; nearly all actives have a fitted effect of over 45% in size. The method in brief:
as §1

A short description of test [9]: A CellTox Green Cytotoxicity Assay to monitor cytotoxicity in HEK293 cells - 32 hour (AID 1224881). Also: nearly all actives have a fitted effect of over 40% in size. An outline of the steps: as §2
Test [10] in a line: A CellTox Green Cytotoxicity Assay to monitor cytotoxicity in HepG2 cells - 0 hour (AID 1224882). Also: nearly all actives have a fitted effect of over 35% in size. The method in brief: as §3
A short description of test [11]: A CellTox Green Cytotoxicity Assay to monitor cytotoxicity in HepG2 cells - 32 hour (AID 1224883). Also: nearly all actives have a fitted effect of over 50% in size. Also: potency is read from the fitted curve at half-maximal effect. An outline of the steps:
as §3

A short description of test [12]: A CellTox Green Cytotoxicity Assay to monitor cytotoxicity in HEK293 cells - 8 hour (AID 1224884). Also: nearly all actives have a fitted effect of over 35% in size. Also: potency is read from the fitted curve at half-maximal effect. The method in brief:
as §2

Test [13] is described as follows: qHTS RealTime-Glo MT Cell Viability Assay in HepG2 cells - 16 hour (AID 1224885). Also: nearly all actives have a fitted effect of over 50% in size. Also: potency is read from the fitted curve at half-maximal effect. The method in brief: as §4
Test [14] is described as follows: qHTS RealTime-Glo MT Cell Viability Assay in HEK293 cells - 24 hour (AID 1224886). Also: nearly all actives have a fitted effect of over 50% in size. Also: potency is read from the fitted curve at half-maximal effect. The method in brief: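 Tox21 10K qHTS, HEK293, 600 cells/well, RealTime-Glo reagent co-dispensed with cells; 5 h preincubation, compound by pintool, 37 C, luminescence at 0–40 h.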
The nature of test [15]: qHTS RealTime-Glo MT Cell Viability Assay in HEK293 cells - 8 hour (AID 1224887). Also: nearly all actives have a fitted effect of over 50% in size. Also: potency is read from the fitted curve at half-maximal effect. An outline of the steps: as §1
The nature of test [16]: A CellTox Green Cytotoxicity Assay to monitor cytotoxicity in HEK293 cells - 16 hour (AID 1224888). Also: nearly all actives have a fitted effect of over 35% in size. An outline of the steps: as §2
Test [17] can be described thus: qHTS RealTime-Glo MT Cell Viability Assay in HepG2 cells - 0 hour (AID 1224889). Also: nearly all actives have a fitted effect of over 50% in size. An outline of the steps: as §4
The nature of test [18]: A CellTox Green Cytotoxicity Assay to monitor cytotoxicity in HepG2 cells - 8 hour (AID 1224890). Also: nearly all actives have a fitted effect of over 45% in size. Also: potency is read from the fitted curve at half-maximal effect. An outline of the steps: as §3
A short description of test [19]: qHTS assay to identify small molecule antagonists of the estrogen receptor alpha (ER-alpha) signaling pathway using the BG1 cell line in the presence of 0.1 nM 17-beta-estradiol - cell viability counter screen (AID 1259241). Also: nearly all actives have a fitted effect of over 40% in size. Also: potency is read from the fitted curve at half-maximal effect. The method in brief:
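Estradiol-stimulated (0.1 nM) VM7Luc4E2 cells exposed to compounds 22 hr; viability measured by fluorescence of cleaved CellTiter-Fluor substrate after 30 min.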

Test [20] in a line: qHTS assay to identify small molecule antagonists of the androgen receptor (AR) signaling pathway using the MDA cell line in the presence of 0.5 nM R1881 - cell viability counter screen (AID 1259242). Also: nearly all actives have a fitted effect of over 45% in size. Also: potency is read from the fitted curve at half-maximal effect. An outline of the steps:
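MDA-kb2 cells (MMTV-luciferase, AR/GR responsive) were treated with compounds plus 0.5 nM R1881 (final) for 16 hr at 37C, 0% CO2. Viability was then read in the same wells as live-cell protease fluorescence (CellTiter-Fluor, 30 min).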
% is scaled to controls: 0 for no effect and ±100 for the full control effect.

Turning to `CCOc1ccc2c(c1)C(C)=CC(C)(C)N2`, the Potency entry in test [1], in test [3], in test [4], in test [5], in test [6] and in [7] was “inactive” in each case. The Potency result in test [8], in test [9], in [10], in [11], in test [12] and in test [13] was “inactive” in each case. The Potency entry in test [14], in test [15], in test [16], in [17], in [18] and in test [19] was “inactive” throughout. For the same compound, the Potency entry in [20] was “inactive”. Also, the max response in test [2] was -10.3% (inactive) and 3.02% (inactive).

For `NCCO`, the Potency result in [1], in test [3], in test [4], in test [5], in [6] and in test [7] was “inactive” each time. Further, the Potency entry in [8], in test [9], in test [10], in test [11], in test [12] and in [13] was “inactive” each time. For the same compound, the Potency entry in test [14], in test [15], in test [16], in [17], in test [18] and in test [19] was “inactive” throughout. For the same compound, the Potency entry in test [20] was “inactive”. For the same compound, the max response in test [2] is -3.29% (inactive) and 1.65% (inactive).

`c1cc(C(c2ccc(OCC3CO3)cc2)C(c2ccc(OCC3CO3)cc2)c2ccc(OCC3CO3)cc2)ccc1OCC1CO1` (stereo unspecified): the Potency result in test [1], in [3], in test [4], in [5], in [6] and in test [7] was “inactive” each time. Also, the Potency entry in test [8], in test [9], in test [10], in test [11], in [12] and in test [13] was “inactive” each time. Further, the Potency result in test [14], in test [15], in [16], in [17], in test [18] and in test [19] was “inactive” in each case. The max response in [2] was -1.63% (inactive).

`CCn1cc(C(=O)O)c(=O)c2cc(F)c(N3CCNC(C)C3)c(F)c21` (stereo unspecified): the Potency entry in [1], in [3], in test [4], in [5], in test [6] and in test [7] was “inactive” each time. Further, the Potency result in test [8], in [9], in [10], in test [11], in test [12] and in test [13] was “inactive” each time. Moreover, the Potency result in test [14], in [15], in test [16], in [17], in test [18] and in test [20] was “inactive” each time. Besides, the max response in test [2] is 14.9% (inactive).

Take `Nc1ccc(O)cc1`: the Potency in test [1] is 50.9 µM (active) and inactive; in test [2] it was 32.1 µM (active); in test [13], 57.1 µM (active) and inactive; in [14], 40.4 µM (active) and inactive; in test [15], 40.4 µM (active) and inactive; in [20], 50.4 µM (active) and inactive. The max response in test [2] was 18.9% (inactive). The Potency entry in test [3], in test [4], in test [5], in [6], in test [7] and in [8] was “inactive” each time. Besides, the Potency entry in [9], in test [10], in test [11], in test [12], in test [16] and in test [17] was “inactive” each time. The Potency result in test [18] is “inactive”.

Turning to `Cc1ccnc2c1NC(=O)c1cccnc1N2C1CC1`, the Potency result in test [1], in [3], in test [4], in test [5], in test [6] and in [7] was “inactive” in each case. The Potency entry in [8], in test [9], in [10], in [11], in test [12] and in [13] was “inactive” in each case. Besides, the Potency entry in test [14], in test [15], in test [16], in [17] and in [19] was “inactive” each time. The max response in test [2] was -13.4% (inactive) and -3.25% (inactive).

As to `c1ccc2n[nH]nc2c1`, the Potency entry in [1], in [3], in test [4], in [5], in test [6] and in test [7] was “inactive” in each case. Besides, the Potency entry in test [8], in test [9], in test [10], in test [11], in [13] and in test [14] was “inactive” each time. For the same compound, the Potency result in test [15], in [16], in test [17], in test [18], in [19] and in test [20] was “inactive” each time. In test [2], the max response is 10.2% (inactive) and 5.87% (inactive). In addition, the Potency in test [12] was 9.5 µM (active) and inactive.

With `O=C1Nc2ccccc2C1(c1ccc(O)cc1)c1ccc(O)cc1`, the Potency result in test [1], in test [3], in test [5], in test [6], in test [7] and in test [8] was “inactive” throughout. In addition, the Potency entry in test [9], in test [10], in test [11], in test [12], in [13] and in test [14] was “inactive” in each case. Also, the Potency result in test [15], in test [17] and in test [18] was “inactive” in each case. Further, the results for the Potency in test [2] and in test [19] were 49 µM (active) and 0.298 µM (active), respectively. The max response in test [2] is -14.8% (inactive).

`O=C(O)CP(=O)(O)O`: the Potency result in test [1], in test [3], in test [4], in [5], in test [6] and in test [7] was “inactive” in each case. In addition, the Potency result in test [8], in test [9], in [10], in test [11], in test [12] and in [13] was “inactive” each time. Besides, the Potency result in [14], in [15], in [16], in [17], in [18] and in test [20] was “inactive” each time. Further, in [2], the max response is -6.08% (inactive).

With `OCCOCCN1CCN(C(c2ccccc2)c2ccc(Cl)cc2)CC1` (stereo unspecified), the Potency result in [1], in test [3], in test [8], in test [9], in test [12] and in test [15] was “inactive” in each case. The Potency result in [16], in test [17] and in test [19] was “inactive” each time. The Potency in test [2] is 7.66 µM (active); in test [5], 48.3 µM (active) and inactive; in test [6], 38.4 µM (active) and inactive; in test [7], 38.4 µM (active); in test [11] it was 24.2 µM (active) and inactive; in test [13] it was 48.3 µM (active) and inactive. The Potency in test [14] is 6.83 µM (active) and inactive; in [18] it was 43.1 µM (active) and inactive. Besides, the max response in test [2] was -17.5% (inactive).
